The sample as a whole holds a higher share of hits than the screen did.
Gal4-VP16 FLuc: counter-screen for ROR gamma inhibitors: Gal4-VP16 reporter. Drosophila S2 Gal4-VP16 UAS-luciferase, luminescence, 20 h. Potency, µM (highest dose often 53.6 µM), for the others: at the top dose activity, negative = inhibition, most hits filed as inhibitors. 310,000 compounds, 3.5% hits. AID 2546;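 also: Gal4-VP16 expression switched on by copper sulfate through the metallothionein promoter; potency is read from the fitted curve at half-maximal effect; % is scaled to controls: 0 for no effect and ±100 for the full control effect; nearly all actives have a fitted effect of over 50% in size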
ERG Ets-DNA blk: inhibitors of human ERG Ets domain-DNA interaction; fluorescence polarization, His-ERG Ets domain / labelled DNA; 370,000 compounds, 0.028% hits; Potency, µM (top dose mostly 76.9 µM), for the others: at the highest dose FP activity, negative = inhibition, most hits filed as inhibitors; P11308; active = well fitted inhibition curve with a large enough effect in the polarisation, with a control signal flat; inconclusive = small, poorly fitted or top-dose-only effect, or effect the other way, or a change in a side signal; inactive = no such curve, though single readings can be large or run the other way; the % refers to the polarisation;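 also: polarization taken with two DNA probes labelled with fluorescein and Texas red; potency is read from the fitted curve at half-maximal effect; % of control where 0% means no effect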
Target sequence (P11308 whole entry, looked up, the tested form may be a part): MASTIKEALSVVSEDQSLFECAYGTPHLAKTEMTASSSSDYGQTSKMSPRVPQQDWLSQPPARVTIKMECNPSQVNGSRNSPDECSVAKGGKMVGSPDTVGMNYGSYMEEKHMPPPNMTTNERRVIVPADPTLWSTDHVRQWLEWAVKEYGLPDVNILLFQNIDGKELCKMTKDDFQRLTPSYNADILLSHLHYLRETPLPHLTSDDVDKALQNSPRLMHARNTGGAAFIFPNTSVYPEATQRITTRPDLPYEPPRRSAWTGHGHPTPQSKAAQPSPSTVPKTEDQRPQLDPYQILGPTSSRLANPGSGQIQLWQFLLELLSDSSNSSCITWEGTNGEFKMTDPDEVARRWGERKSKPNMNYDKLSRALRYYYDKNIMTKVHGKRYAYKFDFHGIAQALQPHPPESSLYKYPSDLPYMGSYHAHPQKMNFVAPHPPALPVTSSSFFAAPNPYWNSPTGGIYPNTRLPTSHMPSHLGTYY
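His-tagged ERG Ets domain (1 uM in the protein solution; 300mM KCl, 50mM Tris-HCl, 1mM EDTA, 1mM DTT, pH 7.5) received compound, then a probe mix of 5 nM fluorescein-DNA and 100nM Texas-615-DNA. Fluorescence polarization was read for both dyes.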
RORgamma inh: ROR gamma (mouse) transcription inhibition | Drosophila S2 Gal4-RORgamma UAS-luciferase reporter, 20 h | Potency, µM (titrated, usually from 53.6 µM), without a hit: at the top dose activity change, negative = inhibition, usual class: inhibitors | 310,000 compounds, 5.4% hits; also: potency is read from the fitted curve at half-maximal effect; % is scaled to controls: 0 for no effect and ±100 for the full control effect; nearly all actives have a fitted effect of over 60% in size
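Read-out: Photinus luciferase luminescence; inhibitors lower reporter signal. Insect Schneider cells with Gal4-ROR gamma fusion under metallothionein promoter, UAS reporter; 700 uM final copper sulfate induction, 20 hr, ambient temperature.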
Giardia killer: Giardia lamblia killing. Giardia lamblia trophozoite viability. activity change, % at 7.66 µM, hits read low. 340,000 compounds, 0.15% hits; in the data active = activity change below about -80%; inconclusive = between about -30% and that limit;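 also: parasites exposed to compound for two days anaerobically before the ATP read; % is scaled to controls: 0 for no effect and ±100 for the full control effect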
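Killing of trophozoites was scored by loss of ATP luminescence after a 48 hrs anaerobic exposure to compounds at 37 deg C, using 100 cells per well.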
Integrin act MD: integrin-mediated muscular dystrophy alleviation activation; alpha7betagal myoblasts, beta-gal FDG fluorescence, 48 h; Potency, µM (series often up to 38.3 µM), for inactives: top-dose activation, hits mostly activators; 350,000 compounds, 0.064% hits;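 also: potency is read from the fitted curve at half-maximal effect; 100% = response of the positive control SU9516; nearly all actives have a fitted effect of over 60% in size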
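alpha7betagal+/- myoblasts (passage 13, 250/well) treated 48 h at 37C with compounds at 1:260 dilution of DMSO stock. Lysed, then beta-galactosidase activity read as FDG fluorescence (ex 480/em 540) after 30 min, with pre-read for autofluorescence.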
* hit, by the source's call; [ ] = remark or other dose. Unless noted, calls follow the shape of the dose curve; as a rule, active = well fitted curve in the direction sought with a large enough effect; inconclusive = small, poorly fitted or top-dose-only effect, or another doubt; inactive = no such curve, though single readings can be large; an effect the other way counts as inactive or inconclusive.

Screening CC(=O)Nc1nc2c(F)cccc2s1 returned ERG Ets-DNA blk -11%, Giardia killer 23 and Integrin act MD -9%.
Screening S=C(NCc1ccc(Cl)cc1)Nc1ccc(Cl)cc1Cl returned Gal4-VP16 FLuc 11µM*, ERG Ets-DNA blk -8%, RORgamma inh 11µM*, Giardia killer 1 and Integrin act MD -2%.
For C=CCn1c(=N)n(CC(=O)c2ccccc2)c2ccccc21 the results were Gal4-VP16 FLuc inconclusive, ERG Ets-DNA blk 7%, RORgamma inh -29%, Giardia killer -1 and Integrin act MD 12%.
For C#C[C@]1(O)CC[C@@H]2[C@H]3CCC4=CC(=O)CC[C@H]4[C@H]3C(=C)C[C@@]21CC the results were Gal4-VP16 FLuc -14% and RORgamma inh -14%.
Screening COC(=O)c1sccc1NC(=S)Nc1cccc(F)c1 returned Gal4-VP16 FLuc inconclusive, ERG Ets-DNA blk -3%, RORgamma inh 18µM*, Giardia killer -24 and Integrin act MD -4%.
`Cc1ccc(NCC(=O)Nc2ccc(Br)cc2)cc1F` gave Gal4-VP16 FLuc 1%, ERG Ets-DNA blk 0%, RORgamma inh inconclusive, Giardia killer -11 and Integrin act MD 7%.
For C/C(=N\NC(=O)COc1ccc(C#N)cc1)c1ccccc1OC(F)F the results were Gal4-VP16 FLuc 16µM*, ERG Ets-DNA blk 7%, RORgamma inh 11µM*, Giardia killer -3 and Integrin act MD 11%.
O=[N+]([O-])c1cccc(Cl)c1Cl was read as Gal4-VP16 FLuc -1% and RORgamma inh 2%.
`O=C(Nc1cccc(S(=O)(=O)Nc2ccc(Cl)cc2)c1)c1ccc(Cl)nc1` gave Gal4-VP16 FLuc 3.2µM*, ERG Ets-DNA blk 0%, RORgamma inh inconclusive, Giardia killer 0 and Integrin act MD -23%.
For CNC(=S)Nc1cc(C(F)(F)F)ccc1Cl the results were Gal4-VP16 FLuc 2%, RORgamma inh -21%, Giardia killer 6 and Integrin act MD -10%.
For CCOc1cc(NC(=O)c2cccs2)c(OCC)cc1NC(=O)c1ccco1 the results were Gal4-VP16 FLuc -3%, ERG Ets-DNA blk 1%, RORgamma inh 10%, Giardia killer 13 and Integrin act MD -8%.
CC(C)(C)n1ncc2c(=O)n(CC(=O)NCc3ccccc3)cnc21 was read as Gal4-VP16 FLuc inconclusive, ERG Ets-DNA blk 6%, RORgamma inh 10µM*, Giardia killer -8 and Integrin act MD -14%.
`Cc1ccc(O)c(/C=N/NC(=O)CN2CCCC2)c1` gave Gal4-VP16 FLuc inconclusive, ERG Ets-DNA blk 0%, RORgamma inh 13µM*, Giardia killer 7 and Integrin act MD -7%.
For COC(=O)c1c(C)[nH]c(C(=O)/C=C/c2ccccc2)c1C the results were Gal4-VP16 FLuc 7.1µM*, RORgamma inh 1.4µM*, Giardia killer -26 and Integrin act MD -19%.
Screening Cc1nc(Nc2ccccc2)c2nc(-c3ccccc3)n(CCCN3CCCCC3C)c2n1 (stereo not drawn) returned Gal4-VP16 FLuc -13% and RORgamma inh -16%.
For COc1ccc(CNC(=O)c2ccc(Cn3nc(C)cc3C)o2)cc1 the results were Gal4-VP16 FLuc -8%, ERG Ets-DNA blk 8%, RORgamma inh -25%, Giardia killer -11 and Integrin act MD 0%.
`COc1cc(C(=O)Nc2ccc(NC(C)=O)cc2)ccc1OCc1ccccc1` gave Gal4-VP16 FLuc -15%, ERG Ets-DNA blk 0%, RORgamma inh 0%, Giardia killer 28 and Integrin act MD 27%.
Screening CC(C)C(=O)Nc1ccc(NC(=S)NC(=O)c2ccc([N+](=O)[O-])cc2)cc1 returned Gal4-VP16 FLuc 0%, ERG Ets-DNA blk 4%, RORgamma inh 10µM*, Giardia killer 11 and Integrin act MD 5%.
For CC(C)C(NC(=O)C12CC3CC(CC(C3)C1)C2)C(=O)NC1=NCCS1 (stereo not drawn) the results were Gal4-VP16 FLuc -4% and RORgamma inh 18µM*.
CC(=O)c1ccc(NC(=S)Nc2cccc(S(=O)(=O)Nc3c(C)n(C)n(-c4ccccc4)c3=O)c2)cc1 was read as Gal4-VP16 FLuc 14%, ERG Ets-DNA blk -6%, RORgamma inh 11%, Giardia killer -4 and Integrin act MD inconclusive.
`COc1ccc(NC(=O)c2cc([N+](=O)[O-])ccc2O)cc1` gave Gal4-VP16 FLuc 2.8µM*, ERG Ets-DNA blk -15%, RORgamma inh 2.2µM*, Giardia killer -89* and Integrin act MD -5%.
O=C(NC(=S)Nc1cccc(NC(=O)c2ccccc2)c1)c1cccc([N+](=O)[O-])c1 was read as Gal4-VP16 FLuc -92%, ERG Ets-DNA blk -1%, RORgamma inh inconclusive, Giardia killer -5 and Integrin act MD 2%.
C=CCNc1nc2c(c(=O)n(C)c(=O)n2C)n1CCCCCC was read as Gal4-VP16 FLuc 5µM*, ERG Ets-DNA blk 3%, RORgamma inh inconclusive, Giardia killer 4 and Integrin act MD -56%.
`Cn1c(C(C)(O)C(O)c2ccccc2)nc2ccccc21` (stereo not drawn) gave Gal4-VP16 FLuc -9% and RORgamma inh -5%.
For Cc1cc(/C=N/n2cnnc2)c(C)n1-c1ccc(OCc2ccccc2F)cc1 the results were Gal4-VP16 FLuc inconclusive, RORgamma inh -36%, Giardia killer -12 and Integrin act MD -38%.
For Cc1oc(-c2ccc(Cl)cc2)nc1CS(=O)CC(=O)NCc1ccccc1 (stereo not drawn) the results were Gal4-VP16 FLuc 1%, ERG Ets-DNA blk -5%, RORgamma inh -12%, Giardia killer 10 and Integrin act MD -37%.
O=C1[C@H]2O[C@@H]2[C@@H](O)[C@H]2[C@H]1CCn1c(=O)n(Cc3cc4c(cc3Cl)OCO4)c(=O)n12 was read as Gal4-VP16 FLuc 11%[10 µM] and RORgamma inh 0%[10 µM].
Cn1c(N=Nc2ccccc2)nc2ccccc21 was read as Gal4-VP16 FLuc 1.3µM*, ERG Ets-DNA blk -4%, RORgamma inh 0.71µM*, Giardia killer inconclusive and Integrin act MD -7%.
For CCC1CCCCN1S(=O)(=O)c1ccc(C(=O)Nc2nnc(C3CC3)o2)cc1 (stereo not drawn) the results were Gal4-VP16 FLuc 0.32µM*, ERG Ets-DNA blk -13%, RORgamma inh 0.32µM*, Giardia killer -2 and Integrin act MD -15%.
`COc1ccccc1-c1noc(CCCC(=O)NC2CCCC2)n1` gave Gal4-VP16 FLuc 4%, ERG Ets-DNA blk 28%, RORgamma inh -6%, Giardia killer -1 and Integrin act MD -10%.
For Cc1cc(-n2c(C)cc(C(=O)CSc3ncnc4ccccc34)c2C)no1 the results were Gal4-VP16 FLuc 5µM*, ERG Ets-DNA blk -1%, RORgamma inh inconclusive, Giardia killer 1 and Integrin act MD -50%.
For COc1ccccc1/C=C/C=N/n1c(-c2ccc(C)cc2)n[nH]c1=S the results were Gal4-VP16 FLuc 2.8µM*, ERG Ets-DNA blk -1%, RORgamma inh 1.1µM*, Giardia killer 9 and Integrin act MD -4%.
Screening CCCNC(=O)c1cnc2c(-c3ccc(OCC)c(OCC)c3)c(C)nn2c1-c1ccccc1 returned ERG Ets-DNA blk 4%.

Compound activity from PubChem BioAssay.
